Molecules are shown by their SMILES. The whole screen tested about 2,400 compounds, of which about 950 (40%) were called active. No stated cut-off is given here; in the data, active means inhibition above about 49%; inactive means the rest. A selection follows.

83 molecules from PubChem BioAssay AID651785 (The Scripps Research Institute Molecular Screening Center, 2012) can be followed below.

In the test the target is Trace amine-associated receptor 1 (Homo sapiens) (UniProt Q96RJ0). Put plainly: TAAR1 receptor blockers, repeat testing – cell-based, fluorescence, confirmation (AID 651785).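 Further: CHO-Ga16 host cells challenged with agonist PEA near its EC80; 0% = agonist at EC80 plus vehicle and 100% = vehicle with no agonist.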 To be noted: TAAR1-expressing cells, fluorescence antagonist read-out; at 3 µM; hits give high values.
Chain of Trace amine-associated receptor 1 (Homo sapiens) (Q96RJ0 whole entry, looked up, the tested form may be a part): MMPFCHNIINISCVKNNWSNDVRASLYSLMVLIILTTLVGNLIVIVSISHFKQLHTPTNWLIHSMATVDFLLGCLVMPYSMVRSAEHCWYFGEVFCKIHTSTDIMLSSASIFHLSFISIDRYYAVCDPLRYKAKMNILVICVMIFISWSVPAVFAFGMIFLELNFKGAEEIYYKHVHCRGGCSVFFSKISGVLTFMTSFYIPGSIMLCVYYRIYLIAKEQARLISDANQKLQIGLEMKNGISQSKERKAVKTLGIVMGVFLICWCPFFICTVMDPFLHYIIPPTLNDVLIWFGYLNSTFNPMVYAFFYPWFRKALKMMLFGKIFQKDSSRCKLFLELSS
As to `COc1ccc(-c2nn(-c3ccccc3)cc2C(=O)Nc2nccs2)cc1OC`, the inhibition was 46.5% (inactive).

As to `O=C(NCc1ccc2c(c1)OCO2)c1c(-c2ccsc2)sc2ccccc12`, the inhibition is 26.4% (inactive). For `COc1ccc(CCNC2=C(Cl)C(=O)N(Cc3ccccc3)C2=O)cc1OC` the value was 50.8% (active).

As to `CNC(=O)c1ccsc1NC(=O)c1ccc(S(=O)(=O)N2CCc3ccccc32)cc1`, the inhibition was 43.2% (inactive). On to `CCOc1ccc(NC(=O)N2CC=C(n3c(=O)[nH]c4ccccc43)CC2)cc1`, for which the inhibition was 39.5% (inactive). For `O=C(CN1CCCSc2ccccc21)N1CCN(S(=O)(=O)c2cccc(F)c2)CC1`, the inhibition is 34.9% (inactive). For `Cc1cccc(NC(=O)c2ccc(COc3ccccc3[N+](=O)[O-])o2)n1` the value was 35% (inactive); for `COc1ccc(-c2cc(C(=O)Nc3ccccc3O)c3ccccc3n2)cc1`, 59% (active); for `COc1ccc(C2=NOC(Cn3nc(C(=O)NCc4ccc5c(c4)OCO5)cc3-c3ccccc3)C2)cc1` (stereo not drawn), 48.2% (inactive). Turning to `Cc1ccc(NC(=O)c2ccc(CSc3ncnc4nc[nH]c34)cc2)c(C)c1`, the inhibition is 25.9% (inactive). Under `O=c1[nH]c(CSc2ncc(-c3ccc(F)cc3)n2Cc2ccco2)nc2ccccc12` stands 54% (active); under `Cc1nc(N2CCN(c3ccccn3)CC2)c2c(C)c(C(=O)Nc3ccc(F)cc3)sc2n1`, 53% (active). Under `CSC(=S)N/N=C/c1c[nH]c2ccccc12` stands 65.5% (active).

On to `COc1ccc2[nH]c(=O)c(CN(Cc3cccnc3)S(=O)(=O)c3ccccc3F)cc2c1`, for which the inhibition is 55% (active). Under `COc1cc(OC)cc(C(=O)OCC(=O)Nc2sccc2C(N)=O)c1` stands 48.2% (inactive).

In the case of `COc1ccc(C(=O)Nc2cccc(NC(=O)c3ccc(OC)cc3OC)n2)c(OC)c1`, the inhibition is 45.9% (inactive). With `Cc1ccc(C)c(N2CCN(C(=O)CCCCCn3c(=S)[nH]c4ccc(N5CCOCC5)cc4c3=O)CC2)c1`, the inhibition was 54.2% (active). On to `CCNS(=O)(=O)c1ccc(CCC(=O)N2CCN(c3cc(Cl)ccc3C)CC2)cc1`, for which the inhibition is 50.4% (active).

Regarding `CSc1nc(-c2ccccc2)nc(C(Cl)Cl)n1`, the inhibition was 36.6% (inactive). Under `CC(=O)Nc1ccc(NC(=O)COC(=O)C2CCC(C(C)(C)C)CC2)cc1` (stereo not drawn) stands 52.9% (active); under `CCN=C1SC(CC(=O)Nc2ccc(C)cc2)C(=O)N1CC` (stereo not drawn), 59.2% (active). Under `O=C(COC(=O)CCCSc1nc2ccccc2[nH]1)Nc1ccc(Oc2ccccc2)cc1` stands 50.7% (active). Take `COc1ccc(N(CC(=O)N/N=C/c2cccs2)S(=O)(=O)c2ccc(OC)c(OC)c2)cc1`: the inhibition is 42.2% (inactive). Consider `C=CCn1c(SCc2cccc(F)c2)nc2cc(C(=O)N3CCC(C(N)=O)CC3)ccc2c1=O`, for which the inhibition is 43.9% (inactive).

`COc1ccc(-c2cc(C(=O)N(C)CC(=O)Nc3ccccc3Cl)c3ccccc3n2)cc1OC`: the inhibition is 52.2% (active).

For `Cc1ccc2cccc(OCCCOc3ccccc3CO)c2n1`, the inhibition was 26.4% (inactive). Under `COC(=O)C1=C(C)N(Cc2ccc(F)cc2)C(=S)NC1c1cccc(Cl)c1` (stereo not drawn) stands 36.5% (inactive); under `CCOc1cc(/C=N/NC(=O)c2cc(-c3ccccc3)nc3ccccc23)ccc1O`, 44.9% (inactive); under `C[C@H](O)[C@@H]1C(=O)N2CCc3c([nH]c4c(-c5ccc6c(c5)OCO6)cccc34)[C@@H]2C[C@@H]1N(C)C(=O)c1ccco1`, 37.4% (inactive). Under `Cc1ccc(-n2c(C)cc(/C=N\NC(=O)CC(=O)NC(C)C)c2C)cc1` stands 97.9% (active). With `C=CCc1cc(S(=O)(=O)c2ccc(O)c(CC=C)c2)ccc1O`, the inhibition was 26.4% (inactive).

On to `COc1ccc(C(=O)Oc2ccc(-c3nnco3)cc2)cc1S(=O)(=O)N1CCOCC1`, for which the inhibition is 47.2% (inactive). As for `CCN1CCc2c(C#N)c(NCc3ccccc3)nc(NCCO)c2C1`, the inhibition is 0.04% (inactive). Under `O=C(N/N=C/c1ccc(Cl)c(Cl)c1)c1ccc2nc[nH]c2c1` stands 52.9% (active); under `O=C(COC(=O)c1c2c(nc3ccccc13)CCCC2)c1ccc(Br)s1`, 41% (inactive); under `COC(=O)Cc1nnn2c1[C@H](C)[C@H](c1ccccc1[N+](=O)[O-])OCC2`, 30.1% (inactive).

Consider `COc1ccc(CCNC(=O)c2ccc(CS(=O)(=O)c3ccc(Br)cc3)o2)cc1OC`, for which the inhibition was 52.1% (active). For `Cc1ccc(SCc2c(C(=O)N/N=C/c3cccnc3)nnn2-c2nonc2N)cc1` the value was 59.3% (active).

As for `Cc1cccc(C)c1NC(=O)CNC(=O)C1CCCC1`, the inhibition was 2.87% (inactive).

In the case of `Cc1nn(-c2ccccc2)c(C)c1NC(=O)COC(=O)c1cc(Cl)ccc1O`, the inhibition was 56.2% (active). For `O=C1c2ccccc2C(=O)N1CCC#Cc1ccc2cc(C3(O)CCCCC3)oc(=O)c2c1` the value was 69.5% (active); for `Clc1ccc(Nc2ncnc3c2nnn3Cc2ccccc2)cc1`, 31% (inactive). As for `CSCCC(NC(=O)COc1ccccc1)C(=O)OCCOc1ccc(Br)cc1` (stereo not drawn), the inhibition was 17.8% (inactive). Under `COc1cc(/C=C2/C(=O)ON=C2C)ccc1OCc1ccccc1F` stands 61.3% (active). Under `COc1ccc(NC(=O)c2cc(-c3ccc(C)o3)nc3ccccc23)cc1` stands 41.2% (inactive); under `O=C(Nc1ccc(-c2nnc(-c3ccccc3)o2)cc1)c1ccc(Br)o1`, 21.3% (inactive); under `C[C@@H]1CN([C@@H](C)CO)S(=O)(=O)c2ccc(C#Cc3cccc(F)c3)cc2O[C@H]1CN(C)S(=O)(=O)c1cn(C)cn1`, 53% (active).

For the molecule `Oc1ccc(/C=N/Nc2nc(-c3ccccc3F)nc3ccccc23)c(O)c1`, the inhibition is 55.8% (active). Regarding `COc1ccc(S(=O)(=O)N(CC(=O)NCc2ccco2)c2ccc(F)cc2)cc1`, the inhibition is 39.1% (inactive). On to `CSCCC(NC(=O)COc1ccccc1)C(=O)OCC(=O)c1cc2ccccc2o1` (stereo not drawn), for which the inhibition was 33.3% (inactive). Consider `CCC(=O)Oc1cccc(C(=O)Nc2ccc(-c3nnc(-c4ccco4)o3)cc2)c1`, for which the inhibition is 46.1% (inactive). Under `Cn1c(C(=O)NCCc2ccsc2)cc2c(=O)n(C)c3ccccc3c21` stands 38.8% (inactive). For `C[C@H](NC(=O)c1nc[nH]c1C(=O)NCC(=O)OC(C)(C)C)C(=O)OCc1ccccc1` the value was 46.1% (inactive). As to `O=C(Oc1ccc(-c2nnco2)cc1)c1ccc(F)c(S(=O)(=O)N2CCOCC2)c1`, the inhibition was 61.4% (active). For `CC(=O)n1cc([C@H]2C=C(C(=O)N3CCOCC3)O[C@@H](OCc3ccc(CO)cc3)C2)c2ccccc21` the value was 40.4% (inactive). For `CC(C)(C)OC(=O)NCCCCCNC(=O)c1nc[nH]c1C(=O)NCc1ccccc1` the value was 37.2% (inactive); for `COc1ccc(C(=O)Nc2ccccc2C(=O)N/N=C/c2ccc(O)c(OC)c2)cc1`, 45.9% (inactive). With `Cc1cccc(NC(=O)c2nc[nH]c2C(=O)NCC(=O)OCc2ccccc2)c1`, the inhibition is 46% (inactive). For `CSc1ncnc2c1ncn2CC(=O)C1CCC2C3CCC4=CC(=O)CCC4(C)C3CCC12C` (stereo not drawn), the inhibition was 61.9% (active). Under `C=CCC[C@@H](Cc1ccc(F)cc1)C(=O)O[C@H](CNC(=O)[C@H](CC=C)CC(=O)N(CCO)Cc1ccccc1)c1ccccc1` stands 57.8% (active).

With `CCOC(=O)C1=C(NC(=S)NC(=O)c2ccccc2)c2ccccc2CC1(C)C`, the inhibition was 42.7% (inactive). As for `COc1ccc(CC(=O)Nc2c(C(N)=O)oc3ccccc23)cc1`, the inhibition is 28.8% (inactive). Regarding `CC(C)N(Cc1ccccc1)C(=O)COC(=O)c1ccccc1SCC(=O)N1CCCC1`, the inhibition was 52.8% (active).

As to `O=C(NCCN1CCOCC1)c1ccc(/C=C2\Sc3ccccc3N(Cc3ccc(F)cc3)C2=O)cc1`, the inhibition was 52.2% (active). Take `O=C(COC(=O)c1ccccc1SCC(=O)N1CCCC1)Nc1ccccc1OC(F)F`: the inhibition was 52.2% (active).

`Cc1ccccc1NC(=O)Cc1nc(COC(=O)C(C)(C)Oc2ccc(Cl)cc2)cs1`: the inhibition was 58.9% (active). As for `O=C(NCC1CCCO1)c1cc2c([nH]c3ccccc32)c(-c2ccc(F)cc2)n1` (stereo not drawn), the inhibition was 46% (inactive). As to `COc1ccc(Cl)cc1NC(=O)CCS(=O)(=O)c1cc2c(cc1C)NC(=O)CO2`, the inhibition was 36% (inactive). With `O=C(CCc1ccccc1)Nc1cccc(-c2nnc(-c3ccco3)o2)c1`, the inhibition is 49.1% (active). For `CC(=O)N1CCN(C(=O)c2cc(-c3ccc(Cl)s3)nc3ccccc23)CC1`, the inhibition was 38.7% (inactive).

Consider `N#Cc1cccc(NC(=O)COC(=O)c2ccccc2C(=O)c2ccc(Cl)c([N+](=O)[O-])c2)c1`, for which the inhibition is 52.5% (active). Under `O=C(OCC(=O)N(CCc1ccccc1)Cc1ccccc1)c1ccccc1[N+](=O)[O-]` stands 47.4% (inactive); under `O=C(NCCN1C(=O)S/C(=C\c2cccnc2)C1=O)c1ccc(S(=O)(=O)N2CCCC2)cc1`, 29.7% (inactive); under `Cc1ccccc1OCC(=O)Nc1ccc(N2CCN(C(=O)C(C)C)CC2)c(Cl)c1`, 55.3% (active). `Fc1ccc(/C=N/Nc2nc(-c3cccnc3)nc3ccccc23)cc1`: the inhibition is 41.7% (inactive). For `O=C(Nc1ccccc1-c1nnn(CC(=O)N2CCN(c3ccccc3)CC2)n1)c1cccs1` the value was 52.1% (active); for `C=CCC[C@H](Cc1ccc(F)cc1)C(=O)OC[C@H](C)NC(=O)[C@H](CC=C)CC(=O)N(CCO)Cc1ccccc1`, 54% (active).

With `O=C(O)c1ccc(NC(=O)c2cn(-c3ccccc3)nc2-c2ccc(Cl)cc2)cc1`, the inhibition is 46.9% (inactive).

With `O=S(=O)(c1cccs1)N1CCCc2nc(-c3ccc(Br)cc3)ccc21`, the inhibition is 36.2% (inactive). Under `C/C(=N\Nc1ncc(Cl)cc1Cl)c1ccc(S(=O)(=O)NCc2ccco2)cc1` stands 33% (inactive); under `CC(C)Oc1cc(F)ccc1-c1cc(C(=O)Nc2ccc(F)cc2)[nH]n1`, 46.1% (inactive). Under `CCCCNc1c(-c2cccc(Sc3ccc(OC)cc3)c2)nc2ccccn12` stands 61.9% (active); under `COc1ccc(CN(C)C(=O)c2cc(-c3ccc(C)cc3C)nc3ccccc23)c(OC)c1OC`, 53.7% (active).

As usually defined, the inhibition is the relative decrease from the control value, in per cent.
